Source: PubChem (University of Kansas High Throughput Screening Laboratory)
Pf apPOL inh: Pf-apPOL DNA polymerase inhibition | Recombinant Pf-apPOL, molecular beacon fluorescence, 1.5 h | inhibition, % at 10 µM | 210,000 tested, 0.25% active | AID 1794808
mHTT-CaM PPI inh: disrupts binding of mutant huntingtin to calmodulin; AlphaScreen His-mHTT/GST-CaM binding, luminescence; inhibition, % at 15 µM; 190,000 tested, 3.6% active
Large screens that a line does not name were inactive; ! = not confirmed by another sample. A selection: hits, their analogues and other compounds. The true share with any hit is near 3.6%. Rule as the data show it: active = inhibition above about 50%; inactive = the rest.

COc1cc(/C=C(\C#N)c2nc3ccccc3[nH]2)cc2c1OCO2	mHTT-CaM PPI inh 69
N#Cc1ccc([N+](=O)[O-])s1	none (no result: mHTT-CaM PPI inh)
Cc1ccc(NC(=O)CN2CCC3(CC2)N=C(c2ccccc2)C(=O)N3)cc1F	mHTT-CaM PPI inh 55
CCN(CC)CCn1c(-c2ccccc2)csc1=Nc1ccccc1	none
O=C(CC(=O)c1ccccc1Cl)c1ccccc1O	mHTT-CaM PPI inh 50
Cc1nc(C(=O)NCCc2ccccn2)c(C)n1C1CCN(S(C)(=O)=O)CC1	none
N#Cc1cccc(NC(=O)CSc2nc3c(c(=O)[nH]2)CN(Cc2ccccc2)CC3)c1	mHTT-CaM PPI inh 54
COc1ccc(-c2ccc(C)cc2)cc1[C@H]1[C@H]2C=CC[C@@H](C)[C@@H]2C(=O)N1Cc1ccccc1	none
O=C(CSc1nnc(NC(=O)c2cccs2)s1)NCc1ccccc1Cl	none
Cc1ccc2ccc(C(Nc3ccccn3)c3ccc(O)cc3)c(O)c2n1 (configuration not stated)	mHTT-CaM PPI inh 93.1
Cn1ncc(Br)c1C(=O)Nc1nc2ccc(Br)cc2s1	none
COc1cc(SC)ccc1C(=O)NCCNC(=O)c1nonc1N	none
CS(=O)(=NC(=O)Nc1ccccc1)c1cccs1 (configuration not stated)	none (no result: mHTT-CaM PPI inh)
Cc1c(C(=O)NCCCN2CCOCC2)cc(-c2ccccc2)n1-c1ccccc1	none (no result: mHTT-CaM PPI inh)
COc1ccc(C(=O)N2CCN(C(=O)c3ccco3)CC2)cc1	none
Cc1ccc(S(C)(=O)=NC(=O)CSc2ccc(Cl)cc2)cc1 (configuration not stated)	none (no result: mHTT-CaM PPI inh)
O=C(Nc1nc2c(s1)CCCC2)C(c1ccccc1)n1cccc1 (configuration not stated)	mHTT-CaM PPI inh 94.9
COc1cccc(-c2cc(C(=O)N3CCCC3c3ccc(F)cc3)on2)c1 (configuration not stated)	none
O=C(CN1CCOCC1)Nc1sc2c(c1C(=O)Nc1ccc(Cl)cc1)CCC2	none
COc1ccc(C(=O)N2CCC3(CC2)NC(=O)c2cc(Cl)ccc2N3C)cc1	none
COc1cc(/C=C2\SC(=N)NC2=O)ccc1Oc1ccc(C(F)(F)F)cc1[N+](=O)[O-]	mHTT-CaM PPI inh 50.0
CC12CC(NC(=O)N1c1cccc(C(=O)Nc3ccc(F)cc3)c1)c1cc(Cl)ccc1O2 (configuration not stated)	none
O=C(NCCCCc1ccccc1)c1cccs1	none
CCCSc1oc(-c2ccco2)nc1S(=O)(=O)c1ccc(C)cc1	none
Cc1nc(-c2cccnc2)nc2c1CCC(=O)N2Cc1ccccn1	none
Cc1ccc(C)c(S(=O)(=O)Nc2ccc(O)cc2)c1	none
COc1ccc(C2CC(=O)NC(Nc3nc(C)c4ccc(C)cc4n3)=N2)cc1 (configuration not stated)	mHTT-CaM PPI inh 68
O=C1C(=Cc2cc3cc(Br)ccc3o2)Oc2c1ccc(O)c2CN1CCOCC1	none
COc1cc(/C=C2/SC(=N)NC2=O)ccc1OCc1ccc([N+](=O)[O-])cc1	none
O=C(c1cn(-c2ccc(F)cc2F)c(=O)c2ccccc12)N1CCC(Cc2ccccc2)CC1	mHTT-CaM PPI inh 61.0
Cn1c(=O)n(C)c2cc(Cl)ccc21	none (no result: Pf apPOL inh)
Cn1ccc2c(-c3ccc(F)cc3)cc3c(c21)C1CCC3C1 (configuration not stated)	none
O=C(Nc1nc(-c2cc3ccccc3oc2=O)cs1)c1ccc(F)cc1	none
COc1ccc(/C=C2\SC(=O)N(c3ccccc3OC)C2=O)cc1	none
CCOC(=O)C1CCN(c2ccccc2CN2CCC(c3ccccc3OC)CC2)CC1	none (no result: mHTT-CaM PPI inh)
CC(=O)Nc1nc2n(n1)C(c1ccccc1)C=C(c1ccccc1)N2 (configuration not stated)	none
CCc1ccc(CNC(=O)Cn2c(=O)c(=O)n(Cc3ccncc3)c3ncccc32)cc1	none
COc1cccc(C(N)CC(=O)O)c1 (configuration not stated)	none
COC(=O)[C@H](Cc1ccccc1)N1C/C=C\COc2c(Cl)cc(Cl)cc2S1(=O)=O	none
CC(O)CSc1nc2c(c(=O)[nH]c(=O)n2C)n1Cc1ccc(Cl)cc1 (configuration not stated)	none
CC1=CC(C)(C)NC(=S)N1c1ccc(C(C)C)cc1	none (no result: Pf apPOL inh)
CC1=NOC(=O)/C1=C/c1ccccc1OCc1ccccc1Cl	none
Fc1ccccc1CN1CCSCC1	none
CC(C)S(=O)(=O)c1ccc(CC(=O)NCC(O)c2ccc(C(F)(F)F)cc2)cc1 (configuration not stated)	none
Cc1ccc(Nc2nc(-c3ccccn3)cs2)cc1	mHTT-CaM PPI inh 93
COc1ccc(NC(=O)N2CCc3[nH]cnc3C2c2ccccn2)cc1OC (configuration not stated)	mHTT-CaM PPI inh 91
COc1ccc(CN=Cc2[nH]c3ccc(Br)c(Cl)c3c2O)cc1	mHTT-CaM PPI inh 69.0
COc1ccccc1NC(=O)C1(c2ccc(OC)c(OC)c2)CCOCC1	none
Cc1ccc(S(=O)(=O)NC2CCCCC2)cc1[N+](=O)[O-]	none
COc1cccc(N2C(=O)C(=Cc3ccc(O)c(O)c3)SC2=S)c1	mHTT-CaM PPI inh 98
COc1ccc2cc(C(=O)N3CCc4c(c(C(=O)NCc5ccccc5)nn4C)C3)[nH]c2c1	none
Cc1ccc(S(=O)(=O)Nc2ccc(N(C)C)cc2)cc1	mHTT-CaM PPI inh 54.6
CCC(Sc1nc2ccccc2o1)C(=O)Nc1ccc(Cl)cn1 (configuration not stated)	none
CCNc1nccc(N2CCC(CC(=O)N3CCN(c4cccc(Cl)c4)CC3)CC2)n1	mHTT-CaM PPI inh 51
O=C(NCc1cc(F)cc(F)c1)C1CCN(c2cncnc2N2CCCCC2)CC1	none
O=C(O)C1Cc2c([nH]c3ccccc23)C(c2cc(Br)ccc2O)N1 (configuration not stated)	mHTT-CaM PPI inh 57
CNC(=O)CSc1ncc(-c2ccc(Br)cc2)n1Cc1ccccc1	mHTT-CaM PPI inh 69
COc1ccc(C2C3=C(Nc4ncnn42)c2ccccc2OC3c2cccc([N+](=O)[O-])c2)cc1 (configuration not stated)	none
C=CCSc1nc2ccccc2n1CC(=O)O	none
COc1cccc(CN2CCc3c(cc(C(=O)Nc4ccccc4OC)n3C)C2)c1	mHTT-CaM PPI inh 88
C=CCOc1ccc(C=Nc2ccc(C(C)C)cc2)c(O)c1	none
COc1ccc(NC(c2ccccc2)c2ccncc2)cc1 (configuration not stated)	none
COc1ccc(-c2c(C)c3cc(OC(=O)C4CCCCC4)ccc3oc2=O)cc1OC	none
Cc1nc2cc(N)ccc2s1	none
CC(C)c1nc(N2CCCC2=O)sc1C(=O)N1CCN(c2ccc(F)cc2)CC1	none
O=C(Nc1ccc(Cl)c(Cl)c1)c1ccc(F)c(S(=O)(=O)NCc2cccs2)c1	mHTT-CaM PPI inh 81
COc1ccc(C(NC(=O)CCc2ccccc2)c2ccc3cccnc3c2O)cc1 (configuration not stated)	mHTT-CaM PPI inh 100
COc1ccc(NC(=O)C2CCc3sc(C(=O)N4CCCCC4)cc3C2)c(OC)c1 (configuration not stated)	mHTT-CaM PPI inh 57
CCOc1cc(CNc2ccc3c(c2)CCC3)ccc1O	mHTT-CaM PPI inh 51.4
Cc1ccn2cc(C(=O)NCc3ccc4c(c3)OCO4)nc2c1	none
COC(=O)c1nc2n(n1)C(c1cccc(F)c1)C1=C(CCCC1=O)N2 (configuration not stated)	none
N#Cc1nc(-c2cccs2)oc1N1CCN(C(=O)c2ccco2)CC1	none
Cc1nc(N2CCOCC2)c2c(C)c(C(=O)Nc3ccc(Br)cc3C)sc2n1	none
O=C(c1ccc(F)c(F)c1)N1CCC(n2c(-c3ccco3)nc3cccnc32)C1 (configuration not stated)	mHTT-CaM PPI inh 71
O=[N+]([O-])c1ccc(S(=O)(=O)N2CCN(c3ncccn3)CC2)cc1	Pf apPOL inh 99
